Source: PubChem BioAssay (National Center for Advancing Translational Sciences (NCATS))
HT1080-NT tox – qHTS for induction of synthetic lethality in tumor cells producing 2HG: qHTS for the HT-1080-NT fibrosarcoma cell line; actives 1.6% (n = 360,000); Potency, µM (highest dose often 46.1 µM), inactives show top-dose activity, negative = less viability, usual class: cytotoxic; AID 686970, 2013; HT-1080-NT fibrosarcoma viability, CellTiter-Glo ATP luminescence, 48 h;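 also: NT is the 2HG producing partner of a matched IDH1 knockdown line; 0% = DMSO-treated cells and -100% = media-only wells without cells; nearly all actives have a fitted effect of over 55% in size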
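Viability by CellTiter-Glo luminescence after 48 h compound exposure at 37C of HT-1080-NT cells (750/well, RPMI, 5% FBS). % activity scaled between DMSO wells and medium-only wells, then curve-fitted and categorized by curve class.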
HepG2 viability – qHTS for Inhibitors of TGF-b: Cytotox Counterscreen; HepG2 CAGA-GFP viability, ATP luminescence, 18 h; actives 0.76% (n = 410,000); Potency, µM (titrated, usually from 46.1 µM), without a hit: at the top dose activity change, negative = cytotoxicity, actives largely listed as cytotoxic
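CellTiter-Glo luminescence gave cytotoxicity after 18 hours at 37 degrees C. The cells were HepG2 CAGA-GFP in 1% FBS DMEM, stimulated with 500 pg/mL TGF-beta after compound addition. %Activity was normalised to no-cell wells (complete cell-killing) and DMSO (no toxicity), and curves were fitted and classified.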
KB-3-1 tox – qHTS assay for MDR1-selective chemotherapeutics: Primary screen using the parental adenocarcinoma cell KB-3-1 | KB-3-1 viability, CellTiter-Glo ATP luminescence, 72 h | Potency, µM (series often up to 46.1 µM), actives largely listed as cytotoxic | actives 1.4% (n = 400,000) | AID 1347075, 2019; also: % is scaled to controls: 0 for no effect and ±100 for the full control effect; nearly all actives have a fitted effect of over 60% in size
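Cells are dispensed, compounds pinned in, plates held at 37 °C for 72 h, then CellTiter-Glo is added and luminescence read after 10 minutes. Cell line: parental KB-3-1 in phenol-red-free DMEM, 10% FBS.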
KB-V1 cytotox – qHTS assay for MDR1-selective chemotherapeutics: Primary screen using the drug-selected MDR subline cells KB-V1; KB-V1 MDR cells viability, CellTiter-Glo, 72 h; Potency, µM (doses to about 46.1 µM), usual class: cytotoxic; actives 3.4% (n = 400,000); AID 1347076, 2019; also: % is scaled to controls: 0 for no effect and ±100 for the full control effect; nearly all actives have a fitted effect of over 60% in size
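qHTS viability screen in drug-selected KB-V1 MDR cells: 72 h compound treatment at 37 degrees C, ATP luminescence end point.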
HT1080 IDH1KD tx – qHTS for induction of synthetic lethality in tumor cells producing 2HG: qHTS for the HT-1080-IDH1KD cell line; HT-1080 IDH1 knockdown viability, ATP luminescence, 48 h; Potency, µM (doses to about 46.1 µM), inactives show top-dose activity, negative = toxicity, actives largely listed as cytotoxic; actives 2% (n = 360,000);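 also: 0% = DMSO wells and -100% = cell-free medium wells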
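HT-1080-IDH1KD cells (IDH1 knocked down), 750/well in RPMI with 5% FBS, treated with compound 48 h at 37 degrees C. Viability by CellTiter-Glo luminescence, normalised to DMSO and no-cell wells; concentration-response curves classed.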
TGFb SMAD3 inh – qHTS for Inhibitors of TGF-b; Potency, µM (top dose mostly 46.1 µM), for the others: top-dose activity, negative = inhibition, most hits filed as inhibitors; actives 1.2% (n = 410,000); HepG2 CAGA-GFP TGF-b/SMAD3 reporter, GFP fluorescence, 18 h; TGF-beta stimulated, 500 pg/mL final; AID 588855, 2011; also: % is scaled to controls: 0 for no effect and ±100 for the full control effect; nearly all actives have a fitted effect of over 65% in size
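First, reporter cells (HEPG2 CAGA-GFP) rested 2 h at 37 degrees C. Next, compounds were pinned in and TGF-beta added to 500 pg/mL final. After 18 h, GFP was imaged per cell and summed per well.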
Active calls of the source: *; ! = not confirmed by another sample. Compounds with a hit are over-represented: about 6.6% of the library has one in this group of screens. Calls follow the shape of the dose curve; as a rule, active = well fitted curve in the direction sought with a large enough effect; inconclusive = small, poorly fitted or top-dose-only effect, or another doubt; inactive = no such curve, though single readings can be large; an effect the other way counts as inactive or inconclusive. Potency is read from the fitted curve at half-maximal effect.

`COc1ccc(C(=O)Nc2c(Cl)cc(Cl)cc2C(=O)NCc2ccco2)cc1` gave HT1080-NT tox 7%, HepG2 viability 4%, KB-3-1 tox inactive, KB-V1 cytotox 7.3µM*, HT1080 IDH1KD tx -1% and TGFb SMAD3 inh 9%.
Screening Cc1sc2nc(C3CC3)nc(N3CCN(C(=O)c4ccc(Cl)cc4)CC3)c2c1C returned HT1080-NT tox -17%, HepG2 viability -15%, KB-3-1 tox inconclusive, KB-V1 cytotox 18µM*, HT1080 IDH1KD tx -24% and TGFb SMAD3 inh inconclusive.
Screening CCOc1ccc(S(=O)(=O)N2CCOCC2)cc1NC(=O)CSCc1ccc(C)cc1 returned HT1080-NT tox 8.2µM*, HepG2 viability -8%, KB-3-1 tox 18µM*, KB-V1 cytotox inconclusive, HT1080 IDH1KD tx inconclusive and TGFb SMAD3 inh -5%.
`CCc1nc2ccc(C(=O)NCCCN(C)C)cn2c1N(C)CCCc1ccccc1` gave HT1080-NT tox 18µM*, HepG2 viability -79%, KB-3-1 tox inactive, KB-V1 cytotox inactive, HT1080 IDH1KD tx 23µM* and TGFb SMAD3 inh 17%.
For CC(=O)N1CCCC(c2cc(C(=O)Nc3ccccc3)no2)C1 (configuration not stated) the results were HT1080-NT tox -4%, HepG2 viability -27%, KB-3-1 tox inactive, KB-V1 cytotox inactive, HT1080 IDH1KD tx -16% and TGFb SMAD3 inh 4%.
Screening CCCCCCc1ccc(C(=O)CCN(C)C)cc1 returned TGFb SMAD3 inh -29%.
CCOc1ccccc1NC(=O)c1nc(SC(C)C)ncc1Cl was read as HepG2 viability -11%, KB-3-1 tox inactive, KB-V1 cytotox inactive and TGFb SMAD3 inh -11%.
`CCCCN1C(=O)C(=O)N(CC(=O)c2ccc3c(c2)CCCC3)C1=O` gave HT1080-NT tox -1%, HepG2 viability -5%, KB-3-1 tox inactive, KB-V1 cytotox inconclusive, HT1080 IDH1KD tx 0% and TGFb SMAD3 inh -5%.
COc1cccc(S(=O)(=O)N(C)C[C@H]2OCc3cnnn3CCCC(=O)N([C@H](C)CO)C[C@H]2C)c1 was read as HT1080-NT tox -4%, HepG2 viability 18µM*, KB-3-1 tox inactive, KB-V1 cytotox inactive, HT1080 IDH1KD tx -10% and TGFb SMAD3 inh -6%.
For O=c1c2sc3nc(N4CCOCC4)c4c(c3c2ncn1-c1ccccc1)CCCC4 the results were HT1080-NT tox -9%, HepG2 viability -23%, KB-3-1 tox inactive, KB-V1 cytotox inconclusive, HT1080 IDH1KD tx -3% and TGFb SMAD3 inh -6%.
For CN(CC(=O)NCCc1ccccc1)S(=O)(=O)c1cccc2nsnc12 the results were HT1080-NT tox 6%, HepG2 viability 5%, KB-3-1 tox inactive, KB-V1 cytotox 9.2µM*, HT1080 IDH1KD tx 17% and TGFb SMAD3 inh 4%.
For CN=C1S/C(=C\c2ccc(N3CCOCC3)c(F)c2)C(=O)N1C the results were HT1080-NT tox 1%, HepG2 viability -15%, KB-3-1 tox inconclusive, KB-V1 cytotox 16µM*, HT1080 IDH1KD tx 1% and TGFb SMAD3 inh 13%.
Screening O=S1(=O)N[C@@H](c2ccccc2)COc2cc(Br)ccc21 returned HT1080-NT tox 5%, HepG2 viability -15%, KB-3-1 tox inactive, KB-V1 cytotox inactive, HT1080 IDH1KD tx 1% and TGFb SMAD3 inh 6%.
`COc1ccc2c(c1)NC(c1ccc(OCC(C)C)cc1)=NC(c1ccncc1)=N2` gave HepG2 viability -8%, KB-3-1 tox inactive, KB-V1 cytotox inconclusive and TGFb SMAD3 inh 15%.
For COc1ccc(NC(=O)c2cc(S(=O)(=O)Nc3ccc(OC)cc3)cs2)cc1 the results were HT1080-NT tox -1%, HepG2 viability -16%, KB-3-1 tox inactive, KB-V1 cytotox 21µM*, HT1080 IDH1KD tx -5% and TGFb SMAD3 inh inconclusive.
For CCc1ccc(C(C)NC(=S)NC2CCCCC2)cc1 (configuration not stated) the results were HT1080-NT tox -5%, HepG2 viability -44%, KB-3-1 tox inconclusive, KB-V1 cytotox inconclusive, HT1080 IDH1KD tx -1% and TGFb SMAD3 inh inconclusive.
O=C(Cn1c(=O)n(-c2ccccc2)c(=O)c2ccc(C(=O)NCc3ccc4c(c3)OCO4)cc21)Nc1ccc(Br)cc1F was read as HepG2 viability -12%, KB-3-1 tox inactive, KB-V1 cytotox inactive and TGFb SMAD3 inh 2%.
`Cc1ccc(S(=O)(=O)c2ccc(C)cc2)cc1` gave HT1080-NT tox 6%, HepG2 viability -16%, KB-3-1 tox inactive, KB-V1 cytotox inactive, HT1080 IDH1KD tx 1% and TGFb SMAD3 inh 1%.
Screening COc1cc(-c2noc(C)c2/C=C/c2ccc(N)cc2)cc(OC)c1OC returned HT1080-NT tox 0.58µM*, HepG2 viability -16%, KB-3-1 tox 0.26µM*!, KB-V1 cytotox 0.58µM*!, HT1080 IDH1KD tx 0.92µM* and TGFb SMAD3 inh inconclusive.
Screening O=C1CCCN1c1ccc(S(=O)(=O)Nc2ccc3c(c2)OCCO3)cc1 returned HT1080-NT tox 5µM*, HepG2 viability 0%, KB-3-1 tox 18µM*, KB-V1 cytotox 18µM*, HT1080 IDH1KD tx inconclusive and TGFb SMAD3 inh -26%.
`c1cc(CSc2nnc(-c3ccc4c(c3)OCO4)o2)ccn1` gave HT1080-NT tox 0%, HepG2 viability -1%, KB-3-1 tox inactive, KB-V1 cytotox 23µM*, HT1080 IDH1KD tx -1% and TGFb SMAD3 inh -24%.
For CCOC(=O)C1Nc2ccc(C(F)(F)F)cc2C2c3ccccc3CC12 (configuration not stated) the results were HT1080-NT tox inconclusive, HepG2 viability -101%, KB-3-1 tox 16µM*, KB-V1 cytotox 18µM*, HT1080 IDH1KD tx inconclusive and TGFb SMAD3 inh inconclusive.
For Cc1cc(-c2ccccc2)nc(N/N=C/c2ccccc2)n1 the results were HT1080-NT tox 0%, HepG2 viability -46%, KB-3-1 tox inactive, KB-V1 cytotox inactive, HT1080 IDH1KD tx -7% and TGFb SMAD3 inh inconclusive.
Screening COc1cc(OC)cc(-n2c(=O)c3sccc3n(Cc3ccc(F)cc3)c2=O)c1 returned HepG2 viability 7%, KB-3-1 tox inactive, KB-V1 cytotox inactive and TGFb SMAD3 inh 19%.
CCn1c(COc2ccccc2C)nnc1SCC(=O)OC was read as HT1080-NT tox 11%, HepG2 viability 7%, KB-3-1 tox inactive, KB-V1 cytotox inactive, HT1080 IDH1KD tx 11% and TGFb SMAD3 inh -10%.
